# Laboratory results taken from publication PMC7819943, “Rice protein-binding microarrays: a tool to detect cis-acting elements near promoter regions in rice”.
# Over roughly 39,000 sequences, “fluorescence intensity (a.u.)” has its median near 4,300; the highest 2% begin near 39,000. Only a selection was taken, and the highest values are over-represented in it overall.
# Molecular target: T1, OsSMF1 (Oryza sativa, UniProt Q6ZLB0 1-436)
# T1 sequence: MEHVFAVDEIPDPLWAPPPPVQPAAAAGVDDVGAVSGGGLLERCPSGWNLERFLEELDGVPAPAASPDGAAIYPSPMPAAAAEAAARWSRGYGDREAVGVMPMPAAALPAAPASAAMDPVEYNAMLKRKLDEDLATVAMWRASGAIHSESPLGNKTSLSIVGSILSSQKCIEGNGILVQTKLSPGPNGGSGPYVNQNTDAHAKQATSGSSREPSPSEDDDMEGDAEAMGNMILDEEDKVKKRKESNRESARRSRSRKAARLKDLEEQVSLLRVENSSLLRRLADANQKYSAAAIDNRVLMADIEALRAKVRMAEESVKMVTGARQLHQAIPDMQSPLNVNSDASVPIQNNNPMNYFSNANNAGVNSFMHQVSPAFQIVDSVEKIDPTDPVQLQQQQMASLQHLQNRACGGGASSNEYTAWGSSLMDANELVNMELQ
# Experiment: protein-binding microarray (RPBM); PBS, 2% BSA, 51.3 ng/ul salmon testes DNA, 50 uM zinc acetate, 200 nM TF, 25 C, 1 h; high values mean tight binding
# Conditions: protein: recombinant; tags: N-terminal polyhistidine and DsRed monomer fusion (pET32a); chain copies: 2; label: CyDye5-dUTP incorporated in the synthesized complementary strand; 3' TTTTT single-stranded linker to array surface; dsDNA, one strand shown
# Outline: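 The binding signal is fluorescence intensity per feature, in arbitrary units, read on an Axon 4000B scanner. Polyhistidine- and DsRed-tagged transcription factors (N-terminal fusions) from E. coli BL21-CodonPlus were purified on Ni–NTA and applied at 200 nM for 1 h at 25 °C to a double-stranded, BSA-blocked custom Agilent array in buffer with 50 µM zinc acetate.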
row,Sequence,binding signal
1,TGAGTGAATACACAGTACTATGACGACGATAAGGTTGGGGCGGAGTCACCTAGTGCAG,32700 fluorescence intensity (a.u.)
2,GGCTGCTCATTGTCGTCTCATCTGGGCTTTTCAATGGGCTCGGAGTCACCTAGTGCAG,53700 fluorescence intensity (a.u.)
3,GCAGACGGCGCGGTCGACCCACCGTCTGCCACGTCAGCTTCGGAGTCACCTAGTGCAG,37200 fluorescence intensity (a.u.)
4,AGCTCACCGCATTGTAAAGGCCCTTACTAATCTTAGCAAGCGGAGTCACCTAGTGCAG,40300 fluorescence intensity (a.u.)
5,ATACAAGACAAATCGATTAACATAAGATCGATATATCGCTCGGAGTCACCTAGTGCAG,24700 fluorescence intensity (a.u.)
6,GCCCGTGCCAGGGCTGCTACCTCGGCACACTGGCCGGCACCGGAGTCACCTAGTGCAG,3350 fluorescence intensity (a.u.)
7,CATGTCAGACAGTCCACGTCATCACCTTTCTCTCCCCTCTCGGAGTCACCTAGTGCAG,38200 fluorescence intensity (a.u.)
8,TACAGTATGTTGTGGAAGGCCTTTGAATTATATTGCATTACGGAGTCACCTAGTGCAG,49000 fluorescence intensity (a.u.)
9,AGGGCGAGGAGGCGCTTGAGGGCGTCGAGCTTGTCGGCATCGGAGTCACCTAGTGCAG,28400 fluorescence intensity (a.u.)
10,ATAGTATAAAAGTAATGTGATGTGGCTTTATGAGAGAAAACGGAGTCACCTAGTGCAG,3780 fluorescence intensity (a.u.)
11,TGGTACATGGTGTGCCCTACCGAGCTTAGTCAACCACTTTCGGAGTCACCTAGTGCAG,3230 fluorescence intensity (a.u.)
12,ACTCTAAATTTAAACTTTTCACTCAATTGAAACTTTTCAACGGAGTCACCTAGTGCAG,24700 fluorescence intensity (a.u.)
13,TTCCATCCAGAGTGCGTCACGAACGCGCCAGTCGCCCGGTCGGAGTCACCTAGTGCAG,3990 fluorescence intensity (a.u.)
14,ATAACGGTGCTAATCTACTGGTGACTGTGCCTGGTGGTGGCGGAGTCACCTAGTGCAG,4380 fluorescence intensity (a.u.)
15,CTCTCACCATGCAAGATTTCCTTAGATTTGAGTTGAGTCACGGAGTCACCTAGTGCAG,3150 fluorescence intensity (a.u.)
16,TCACATGATGTCTTGGATGTTGTGTAGAAATTCTCTTTCCCGGAGTCACCTAGTGCAG,3560 fluorescence intensity (a.u.)
17,TCAGCGGCAGCCCACCCGACTGGGCCGGTCATCGGCGCCACGGAGTCACCTAGTGCAG,3470 fluorescence intensity (a.u.)
18,TCGTCGATGTCACCGCCACCACCGTCGTCATCGCTGCCTTCGGAGTCACCTAGTGCAG,3820 fluorescence intensity (a.u.)
19,ACCTCTTGCTGCTGCTCATTCTGATGTCATTCAAAGAGATCGGAGTCACCTAGTGCAG,4480 fluorescence intensity (a.u.)
20,AATTGGACAATTCATCATAAATTTTGCATGAATGATGACACGGAGTCACCTAGTGCAG,3750 fluorescence intensity (a.u.)
21,AATAGTAGGCTATAAGCCGGCTAAATGCTGAGGTGGAGGACGGAGTCACCTAGTGCAG,5420 fluorescence intensity (a.u.)
22,ATCCACCGCTGAGTCCCAGACGAGCGAGGGCCAGATCATCCGGAGTCACCTAGTGCAG,3410 fluorescence intensity (a.u.)
23,CGGCGCAGATCCGGCGAGCGGCGGCGGCGGAAGCTGATGGCGGAGTCACCTAGTGCAG,39900 fluorescence intensity (a.u.)
